# Results: PubChem BioAssay AID1347165 (National Center for Advancing Translational Sciences (NCATS), 2019)
# Out of some 220,000 compounds screened, about 5,700 (2.6%) were called active. Roughly 18% stayed inconclusive and do not appear here. Calls come from the whole dose curve; as a rule, active = well fitted inhibition curve with a large enough effect; inconclusive = small, poorly fitted or top-dose-only effect; inactive = no such curve, though single readings can be large or run the other way. The list comes from a sample in which actives are over-represented; it also holds similar structures and randomly drawn compounds. A call without a number means that no potency is given here.
# Biological target: Lysine-specific demethylase 5B (Homo sapiens) (UniProt Q9UGL1)
# Experiment: Primary screen for KDM5B Histone Demethylases FDH-coupled qHTS; note: nearly all actives have a fitted effect of over 70% in size
# Settings: FDH-coupled NADH fluorescence (FDH is formaldehyde dehydrogenase); series mostly up to 57.7 µM
# Excerpt: Assay Submitter (PI): Qin Yan, Ph.D. (Yale University) and Xiaodong Cheng, Ph.D. (MD Anderson) This project was funded as part of the NCI NEXT Program and Chemical Biology Consortium (CBC) The histone demethylases, KDM5A and KDM5B catalyze the demethylation of lysine 4 on histone H3 (H3K4me3/2). They are overexpressed in a variety of cancers and have been implicated in cancer cell growth, metastasis, drug resistance, and tumor growth. KDM5A is amplified and overexpressed in breast and gastric cancer; and is translocated in leukemia. While KDM5B is highly expressed in human mammary tumors and breast cancer cell lines, but not in normal adult breast tissue. Moreover, knockdown of KDM5B leads to upregulation of tumor suppressor genes, including BRCA1. The goal of this project is to employ qHTS to identify selective small molecule inhibitors of KDM5A/B demethylase activity to better understand the role of KDM5 in cancer and to develop novel therapies. We employed an FDH-coupled assay previously reported by Sakurai et al. to monitor in vitro KDM5 demethylase activity. Compounds showing dose response inhibition are re-acquired, validated, and tested for non-specific interference with the formaldehyde dehydrogenase (FDH) counterscreen. True inhibitors are validated using an AlphaLisa secondary screen, which employs an H3K4(me2-1)-specific antibody to monitor demethylation of a biotin-tagged H3K4(me3) peptide substrate. Inhibitors are profiled against KDM4A and KDM6A AlphaLisa counterscreens to determine level of demethylase specificity; and against the TruHits counterscreen to eliminate non-specific inhibitory activity on the AlphaLISA detection method. Selective inhibitors identified from the primary and secondary screening are tested in cells using immunofluorescence to monitor global H3K4 tri-methylation as a measure of KDM5A/B inhibition. Early Translation Branch (ETB) National Center for Advancing Translational Sciences (NCATS), Rockville, MD National Institute of Health (NIH), Bethesda, Maryland [1] Sakurai, M et al. A miniaturized screen for inhibitors of Jumonji histone demethylases. Mol Biosyst. 2010 Feb;6(2):357-64. doi: 10.1039/b912993f. Epub 2009 Oct 8.
# Materials: 1536-well Black, solid bottom, medium binding assay plate is purchased from Greiner Bio-one. The enzymes (KDM5B) and substrate (H3K4me3/2) are provided by the principal investigators. The buffer for this assay is composed of 50mM HEPES at pH 7.5 with 0.01% Tween-20. FDH coupled Demethylase qHTS protocol: Three microliter enzyme mix (buffer + 200nM KDM5BDeltaAP final concentration) is dispensed into the assay plate using the BioRAPTR Flying Reagent Dispenser (FRD; […]). Compound (at various final concentration) and control solution is pin transferred to the assay plate using the Kalypsys 1536-pin tool apparatus. The assay plate is incubated for 10 min at room temperature followed by addition of 1uL substrate mix (buffer + 100uM ascorbic acid, 50uM ferrous ammonium sulfate, 12.5uM H3K4Me3, 25uM a-ketoglutarate, 0.25 mM NAD+, 0.25 U/mL formaldehyde dehydrogenase using the FRD yielding a total reaction volume of 4 uL. Initial fluorescence (Read1) is detected using the PerkinElmer ViewLux plate reader equipped with 340 nm excitation and 450 nm emission filters. The final fluorescence (Read2) signal is obtained after 30 min of room temperature incubation. Delta RFU is calculated (Read2 - Read1) and is used to generated dose response curves.
# Potency is the fitted concentration of half-maximal effect.
# Sequence of Lysine-specific demethylase 5B (Homo sapiens) (Q9UGL1 whole entry, looked up): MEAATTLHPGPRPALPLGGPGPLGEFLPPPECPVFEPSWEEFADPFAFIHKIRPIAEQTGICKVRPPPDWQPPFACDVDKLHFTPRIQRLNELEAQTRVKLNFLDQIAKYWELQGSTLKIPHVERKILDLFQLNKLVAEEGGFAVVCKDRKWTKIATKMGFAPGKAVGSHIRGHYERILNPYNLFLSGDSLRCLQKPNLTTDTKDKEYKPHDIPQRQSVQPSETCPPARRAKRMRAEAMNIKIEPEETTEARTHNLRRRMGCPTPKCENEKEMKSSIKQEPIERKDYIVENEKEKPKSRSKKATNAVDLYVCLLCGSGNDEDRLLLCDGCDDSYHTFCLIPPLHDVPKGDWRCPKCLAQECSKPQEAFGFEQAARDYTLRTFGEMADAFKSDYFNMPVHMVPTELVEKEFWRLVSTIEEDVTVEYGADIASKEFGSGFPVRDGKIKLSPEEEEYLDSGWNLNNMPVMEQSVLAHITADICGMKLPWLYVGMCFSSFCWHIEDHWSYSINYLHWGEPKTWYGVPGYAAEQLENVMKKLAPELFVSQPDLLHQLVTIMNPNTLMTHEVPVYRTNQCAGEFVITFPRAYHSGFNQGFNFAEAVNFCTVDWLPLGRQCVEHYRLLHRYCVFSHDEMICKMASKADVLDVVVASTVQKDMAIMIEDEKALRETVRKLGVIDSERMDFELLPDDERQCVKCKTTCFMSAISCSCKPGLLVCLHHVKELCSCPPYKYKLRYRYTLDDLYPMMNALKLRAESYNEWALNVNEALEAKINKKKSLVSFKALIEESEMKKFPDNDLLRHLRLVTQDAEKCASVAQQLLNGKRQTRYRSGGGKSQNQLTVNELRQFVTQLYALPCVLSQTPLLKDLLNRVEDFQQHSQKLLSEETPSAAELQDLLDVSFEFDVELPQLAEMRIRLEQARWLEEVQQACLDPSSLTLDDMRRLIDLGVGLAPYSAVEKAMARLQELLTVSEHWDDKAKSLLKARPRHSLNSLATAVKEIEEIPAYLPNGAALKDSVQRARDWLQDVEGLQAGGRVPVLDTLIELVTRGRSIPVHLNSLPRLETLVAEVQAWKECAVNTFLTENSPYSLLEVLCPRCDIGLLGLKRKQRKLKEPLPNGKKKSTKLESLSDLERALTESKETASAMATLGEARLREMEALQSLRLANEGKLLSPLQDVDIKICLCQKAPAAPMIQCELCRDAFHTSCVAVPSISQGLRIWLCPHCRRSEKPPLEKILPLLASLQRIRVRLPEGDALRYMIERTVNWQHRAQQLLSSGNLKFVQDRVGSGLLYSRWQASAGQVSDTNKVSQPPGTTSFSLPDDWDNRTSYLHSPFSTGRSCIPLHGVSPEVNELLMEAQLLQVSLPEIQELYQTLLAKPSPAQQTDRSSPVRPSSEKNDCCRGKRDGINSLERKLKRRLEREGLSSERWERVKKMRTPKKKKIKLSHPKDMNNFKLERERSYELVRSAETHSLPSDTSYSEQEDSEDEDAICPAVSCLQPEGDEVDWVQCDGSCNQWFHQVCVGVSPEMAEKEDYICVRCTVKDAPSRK
row,SMILES,Potency
1,CCN(CC)c1ccc(C(=S)N(C)C)cc1,inactive
2,O=C(NCC1CC1)c1nc2c(o1)CCN(CCc1ccccc1)CC2,inactive
3,CCc1ccc(CN(C)C(=O)c2ccc3oc(-c4cccc(F)c4)nc3c2)nc1,28.2 µM (active)
4,O=C(c1nc2c(o1)CCN(Cc1ccccc1F)CC2)N1CCOCC1,inactive
5,CCOC(=O)C(O)(c1ccc(N(CC)C(=O)Nc2ccc(Cl)cc2)cc1)C(F)(F)F (configuration not stated),inactive
6,Cc1c(-c2ccc(Cl)cc2)nc2ccccc2c1C(=O)NC1CCCCCCC1,inactive
7,O=C(CN1CCN(C(=O)c2ccc3ccccc3n2)CC1)NC1CC1,inactive
8,Cc1cccc(C)c1NC(=O)CSc1nc(C)c(C)o1,inactive
9,COc1cccc(-c2ncc3c(n2)OCCN(Cc2ccc(F)cc2F)C3=O)c1OC,inactive
10,COc1ccc2c(CC(=O)N3CCc4cc(OC)c(OC)cc4C3)coc2c1,inactive
11,O=C(N[C@@H]1CN(Cc2c(F)cccc2F)C[C@H]1CO)c1ccccc1,inactive
12,N#Cc1cc2c(nc1N1CCN(C3CCCC3)C(CCO)C1)CCCC2 (configuration not stated),28.2 µM (active)
13,O=C(COc1cccc(-n2cnnn2)c1)Nc1ccc(S(=O)(=O)N2CCOCC2)cc1,inactive
14,Cn1cc(CC(=O)N2CCCc3ncc(C(=O)NCCOc4ccccc4)cc32)c2ccccc21,inactive
15,COc1cc(-c2ccnc3nc(C4CC4)nn23)cc(OC)c1OC,17.8 µM (active)
16,COC(=O)CN(CC(=O)NC(N)=O)Cc1ccccc1,inactive
17,Cc1ccc(S(=O)(=O)NCCC(=O)Nc2cccc(S(N)(=O)=O)c2)cc1C,inactive
18,CC(=O)c1c(SCC(=O)Nc2ccc(F)cc2F)nc(=O)[nH]c1C,inactive
19,O=C(NCc1ccccc1)C1CCN(c2nc3ccccc3o2)CC1,inactive
20,CC(C)(O)CCc1cccc(C(=O)NC2CCN(c3ncccc3C#N)CC2)c1,22.4 µM (active)
21,c1cnc2nc(C3CCCCN3)[nH]c2c1 (configuration not stated),inactive
22,COc1cccc(NC(=O)COc2cc(C)cc3oc(=O)cc(C)c23)c1,inactive
23,CN1CCc2c([nH]c3ccccc23)C12CCN(C(=O)c1nccc3ccccc13)CC2,inactive
24,COc1cc(C(=O)N2CCC(c3ccncc3)CC2)cc(OC)c1OC,inactive
25,Cn1nccc1C(=O)NC1CCCN(c2cc(-c3ccc(F)cc3)[nH]n2)C1 (configuration not stated),inactive
26,O=C(NCc1ccc(Cl)nc1)c1c[nH]c2cccnc12,inactive

row,SMILES,Potency
1,O=C1NC[C@@H](CCC(=O)N2CCN(c3ccccn3)CC2)N2C[C@@H](NCc3ccccc3)C[C@@H]12,31.6 µM (active)
2,CC(C)c1ccc(/C=C/C(=O)NCCCN2CCOCC2)cc1,inactive
3,Cc1ccccc1-c1cc(C(=O)NCCN2CCNC2=O)c2c(c1)N(C)CCO2,39.8 µM (active)
4,CC(C(=O)N1CCc2ccccc21)N(C)CC(=O)Nc1ccc(F)cc1 (configuration not stated),inactive
5,CCOc1ccc(-c2cc3c(=O)n(CC(=O)NCc4ccc(OC)cc4)ccn3n2)cc1,inactive
6,Cc1cccc(C(C)C)c1NC(=O)CSc1nnc(-c2cc(-c3ccccc3)n[nH]2)n1N,inactive
7,Cc1cc(Br)ccc1NC(=O)CN(C)Cc1ncc(-c2ccc(F)cc2)o1,inactive
8,COc1nc2nc(CC3CC3)n(C)c2cc1-c1ccc(CO)cc1,35.5 µM (active)
9,CN(Cc1ccccc1)C(=O)C1(C)CCCc2cnc(Nc3cccnc3)nc21 (configuration not stated),inactive
10,CCc1ccc(C(=O)C(C)Sc2nc3ccccc3c(=O)n2CCC(=O)OC)cc1 (configuration not stated),inactive
11,Cc1ccc2c(CN3CCN(CCc4ccccn4)CC3)cc(=O)oc2c1,inactive
12,O=C(NCCn1c(-c2ccccc2)nc2ccccc21)NCc1ccccc1,inactive
13,O=C1NCCN(Cc2ccccc2)C1CC(=O)N1CCN(c2ccccc2)CC1 (configuration not stated),20 µM (active)
14,OC(c1nc2ccc(F)cc2[nH]1)C(O)c1nc2ccc(F)cc2[nH]1 (configuration not stated),inactive
15,CCC(=O)Nc1ccc2nnc(-c3ccc(C(=O)Nc4ccc(OC)cc4)cc3)n2c1,25.1 µM (active)
16,CNc1ncc(C(=O)N[C@@H]2COCC[C@@H]2OCc2c(C)noc2C)cn1,28.2 µM (active)
17,CC(C)(C)C(=O)COC(=O)c1cc(-c2ccccc2)c(N2CCOCC2)s1,inactive
18,O=C(Nc1ccc(CC23CC4CC(CC(C4)C2)C3)cc1)c1ccc(Cl)cc1Cl,inactive
19,CC(=O)NCC1Cn2cccc2CN1Cc1ccccc1 (configuration not stated),28.2 µM (active)
20,COc1ncccc1Nc1ncc(-c2ccccc2)c2c1OCC2,inactive
21,COc1ccc(C(=O)OCC(=O)NCC(F)(F)F)cc1,inactive
22,CCc1ccc(NC(=O)Cn2ccn3nc4c(c3c2=O)CCCC4)cc1,20 µM (active)
23,CCCS(=O)(=O)N1CCC(Cc2nc(-c3cccnc3)n[nH]2)C1 (configuration not stated),inactive
24,O=C(NCC(=O)N1CCCC(C(F)(F)F)C1)c1ccccc1F (configuration not stated),inactive
25,Cc1ccc2[nH]cc(CCNC(=O)c3ccc(F)c(F)c3)c2c1,inactive
26,Cc1ccccc1C(=O)NCc1nc(-c2ccc(Cl)cc2)no1,inactive

row,SMILES,Potency
1,CC(Sc1ccc2c(c1)OCCCO2)C(=O)O (configuration not stated),inactive
2,CCOC(=O)C1CCN(CCC(=O)Nc2cc(OC)cc(OC)c2)CC1,inactive
3,O=C(CS(=O)(=O)Cc1coc(-c2ccc(F)cc2)n1)NC1CCCCCC1,inactive
4,Cc1ccc(-c2nc(C#N)c(NCCCn3ccnc3)o2)cc1,inactive
5,Cc1cccc(C)c1OCC(O)Cn1cnc2c(cnn2-c2ccc(F)cc2)c1=O (configuration not stated),inactive
6,Cc1ccc(-c2ccc3nnc(CNC(=O)c4cccnc4)n3n2)cc1C,31.6 µM (active)
7,CNC(=O)CCN(C)c1nccc(-c2ccc(C)nc2C)n1,25.1 µM (active)
8,Cc1cc(C)c(NC(=O)CSc2nc3ccncc3[nH]2)c(C)c1,inactive
9,CN(C(=O)CCc1c[nH]c2ccccc12)C1CCCC1,inactive
10,CC(C)Nc1ncc(C(=O)NC2CCCN(CCc3ccccc3)C2)cn1 (configuration not stated),25.1 µM (active)
11,COCC(=O)N[C@H]1C[C@H]2C(=O)Nc3ccc(/C=C/c4ccc(OC)cc4)cc3C(=O)N2C1,28.2 µM (active)
12,c1ccc(-c2noc(-c3ccccc3OC3CCNC3)n2)cc1 (configuration not stated),20 µM (active)
13,CCn1c2c(c(=O)n1Cc1ccccc1)CCN(C(=O)Cc1ccc3c(c1)OCO3)C2,inactive
14,Cc1cc(C)n(CCC(=O)N[C@@H]2CN(S(C)(=O)=O)C[C@H]2CN(C)C)n1,inactive
15,O=C(c1cnc(N2CCCCC2)c2ccccc12)N1CCN(c2ccccn2)CC1,inactive
16,Cc1[nH]c2ccccc2c1C(=O)C(=O)NC1CCS(=O)(=O)C1 (configuration not stated),inactive
17,CC(=O)Nc1cc(C(=O)NCc2ccc(F)cc2)ccc1Sc1ccc(F)cc1,inactive
18,COc1ccc(Nc2cnc3ccc(-c4ccc(OC)nc4)nn23)cc1,inactive
19,CC(NC(=O)c1ccco1)c1ccc(-c2ccccc2)cc1 (configuration not stated),inactive
20,O=C(CCSc1nc2ccccc2s1)NCc1cc(F)cc(F)c1,inactive
21,COc1ccc(-c2nc(C(C)C)nc3c2CN(C(=O)c2ccccc2F)CC3)cc1,inactive
22,O=C(O)CCn1ncc2cc(OC3CCN(C(=O)C4CCCC4)CC3)ccc21,inactive
23,NC(=O)c1ccc(CN(Cc2cccs2)C2CC2)cc1,inactive
24,O=C1c2cnc(-c3ccc(O)c(F)c3)nc2OCCN1Cc1ccccc1,20 µM (active)
25,O=C(COc1ccc(Cl)cc1)Nc1ccc2oc(-c3ccc(F)cc3)nc2c1,inactive
26,CCOC(=O)C(NC(=O)/C=C/c1c(Cl)cccc1Cl)C(=O)OCC,inactive

row,SMILES,Potency
1,COc1ccc(CC(=O)NC2CCN(c3cc(-c4ccccc4)[nH]n3)CC2)cc1,inactive
2,COc1ccc(CNC(=O)COC(=O)C(CCSC)N2C(=O)c3ccccc3C2=O)cc1 (configuration not stated),inactive
3,Cc1ccc(CNC(=O)c2cccc3cccnc23)cc1,inactive
4,CC(C)C(NC(=O)Cc1ccc(N2CCCC2=O)cc1)c1nc2ccccc2[nH]1 (configuration not stated),inactive
5,C=CCn1c(SCc2coc(-c3cccc(Cl)c3)n2)nnc1C1CCS(=O)(=O)C1 (configuration not stated),inactive
6,Cc1csc(CNC(=O)N(C)Cc2ccc3c(c2)OCCO3)n1,inactive
7,Cc1cc(Cl)cc(SCC(=O)O)c1Cl,inactive
8,NC(=O)c1cccc(-c2ncc3c(n2)OCCN(Cc2ccccc2)C3=O)c1,inactive
9,O=C(NCc1ccc(Cl)cc1)c1cc(-c2ccc[nH]2)n[nH]1,inactive
10,Cc1ccccc1NC(=O)C1CC(=O)Nc2nc(SCc3ccccc3)nn21 (configuration not stated),inactive
11,CCC(C(=O)Nc1ccc(F)cc1F)n1nc(-c2ccc(C)cc2)ccc1=O (configuration not stated),inactive
12,CSc1ccc(CN(C)S(=O)(=O)c2ccc3c(c2)OCCCO3)cc1,inactive
13,CC(C)NC(=S)N/N=C1\CCc2ccccc21,inactive
14,COc1cccc(CN2CCN(C(=O)c3cnc4ccccn4c3=O)CC2=O)c1,28.2 µM (active)
15,O=[S+]([O-])(Nc1cccnc1)c1ccc2c(c1)OCCN(Cc1ccc(F)cc1)C2,inactive
16,CCOc1ccc(CC(=O)N2C[C@@H](N)C[C@H]2C(=O)NC(C)C)cc1,inactive
17,O=c1[nH]c(C2CCN(Cc3ccccc3)CC2)nc2ccc(F)cc12,inactive
18,CCc1ccc(CCC(=O)NC)cc1,inactive
19,Cc1ccccc1C(=O)NCc1c[nH]c2ncccc12,inactive
20,O=C(NCc1c[nH]c2ncccc12)c1ccccc1F,inactive
21,Cc1ccc(-c2noc(-c3cccc(Cl)c3)n2)cc1,inactive
22,O=C1CCN(C(=O)c2ccc3ccccc3n2)CCCCCCN1,inactive
23,CCC(=O)c1ccc(OC(=O)c2cc3ccccc3oc2=O)cc1,inactive
24,Fc1ccc(N2CCCN(CC3[C@H]4CNC[C@@H]34)CC2)cc1 (some centres not stated),inactive
